Experimental data reported in PubChem BioAssay.
Activity calls are given as the source filed them.

Each compound was assayed against NADPH oxidase 4 (Homo sapiens) (UniProt Q9NPH5) (assay: NOX4-dependent H2O2 signal modulators, primary screen, NOX inhibitor project, cell-based, HEK293-NOX4, tetracycline-induced, Amplex Red fluorescence (AID 1160)). Details: 45 min, higher = more signal, called active from +8 up or from −8 down.
Sequence of NADPH oxidase 4 (Homo sapiens) (Q9NPH5 whole entry, looked up): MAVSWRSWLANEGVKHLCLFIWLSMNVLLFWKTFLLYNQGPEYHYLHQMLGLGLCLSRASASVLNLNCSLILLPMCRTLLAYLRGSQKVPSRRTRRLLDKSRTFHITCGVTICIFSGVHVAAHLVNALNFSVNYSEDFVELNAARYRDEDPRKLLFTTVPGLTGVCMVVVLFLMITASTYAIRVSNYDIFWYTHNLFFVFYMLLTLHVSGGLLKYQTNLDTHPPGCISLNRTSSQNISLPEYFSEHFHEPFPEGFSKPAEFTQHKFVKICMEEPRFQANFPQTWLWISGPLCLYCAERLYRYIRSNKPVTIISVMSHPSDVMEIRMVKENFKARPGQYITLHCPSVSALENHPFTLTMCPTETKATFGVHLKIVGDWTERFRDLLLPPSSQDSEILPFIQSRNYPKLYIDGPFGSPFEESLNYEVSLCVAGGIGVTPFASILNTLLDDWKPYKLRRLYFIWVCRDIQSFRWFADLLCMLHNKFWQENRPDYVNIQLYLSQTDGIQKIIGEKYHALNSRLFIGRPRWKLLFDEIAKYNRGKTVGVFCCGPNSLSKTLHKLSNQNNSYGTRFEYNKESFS

z-score, inactive:
COC(=O)C(CC#Cc1ccc2c(c1)[C@]1(C(=O)N2)[C@H](c2ccc(O)cc2)N2[C@H](c3ccccc3)[C@H](c3ccccc3)OC(=O)[C@H]2[C@@H]1C(=O)N1CCCCCCC1)C(=O)OC 0.181
CC(C)=CCCC(C)=CC(O)C1C=CC2C(=O)N(c3ccccc3)C(=O)C2N1Nc1ccccc1F (centres undefined) -0.284
CN(C)CCCCNC(=O)[C@H]1C[C@H]2C(=O)N[C@@H](CCCC[N+](C)(C)C)C(=O)N2[C@H]1c1ccc(O)cc1 0.319
CN(C)CCCNC(=O)[C@@H]1c2ccccc2C(=O)N(C2CCCCC2)[C@H]1c1ccc(CO)cc1 0.197
CC(C)CNC(=O)[C@@H]1c2ccccc2C(=O)N(C2CCCCC2)[C@H]1c1ccc(CO)cc1 1.42
O=C1C2C=CC(C(O)c3ccco3)N(Nc3ccccc3)C2C(=O)N1c1ccccc1 (centres undefined) -2.98
COc1ccc([Si](C)(C)[C@@H]2[C@@H](CCn3cc([C@H](O)c4ccccc4)nn3)O[C@]3(C(=O)N(c4ccccc4)c4ccccc43)[C@H]2C)cc1 0.276
CCCNC(=O)[C@@]1(Sc2ccc(C)cc2)CC(=O)N(C2CCCCC2)[C@@H]1c1ccc(CO)cc1I 0.142
COC(=O)C(CC#Cc1ccc2c(c1)[C@]1(C(=O)N2)[C@H](C(=O)Nc2nc3ccccc3s2)[C@H]2C(=O)O[C@H](c3ccccc3)[C@H](c3ccccc3)N2[C@@H]1c1ccc(OCCO)cc1)C(=O)OC 0.326
CC(=O)NCCCC[C@@H]1NC(=O)[C@@H]2C[C@H](C(=O)NCCCCCCN)[C@H](c3cccc(OCCO)c3)N2C1=O 0.353
COc1ccc([Si](C)(C)[C@H]2[C@H](CCO)O[C@@]3(C(=O)N(Cc4ccc(N5C(=O)c6ccccc6Oc6ccccc65)cc4)c4ccccc43)[C@@H]2C)cc1 2.36
CCCCC=C[C@@H](NC(=O)c1ccccc1)c1ccccc1 -2.77
COCCOC(=O)N1C(=O)[C@@]2(c3cc(C#CC4=CCCCC4)ccc31)[C@H](C(=O)N1CCCCCCC1)[C@H]1C(=O)O[C@H](c3ccccc3)[C@H](c3ccccc3)N1[C@@H]2c1ccc(OCCO)cc1 0.567
COCCOC(=O)N1C(=O)[C@@]2(c3cc(C#CCNC(N)=O)ccc31)[C@H](c1ccc(O)cc1)N1[C@H](c3ccccc3)[C@H](c3ccccc3)OC(=O)[C@H]1[C@@H]2C(=O)N1CCN(c2ncccn2)CC1 -0.121
COCCOC(=O)N1C(=O)[C@@]2(c3cc(C#CCCO)ccc31)[C@H](c1ccccc1OCCO)N1[C@H](c3ccccc3)[C@H](c3ccccc3)OC(=O)[C@H]1[C@@H]2C(=O)N1CCCCCCC1 1.29
CC(=O)N1CC(C(O)C2C=CC3C(=O)NC(=O)C3N2Nc2ccc(Cl)cc2Cl)c2ccccc21 (centres undefined) -4.86
COc1cc2c(cc1OC)CN(C(=O)[C@@H]1[C@H]3C(=O)O[C@H](c4ccccc4)[C@H](c4ccccc4)N3[C@H](c3ccc(O)cc3)[C@@]13C(=O)Nc1ccc(C#CCCO)cc13)CC2 0.152
NCCCCCNC(=O)[C@H]1C[C@H]2C(=O)N[C@@H](Cc3ccccc3)C(=O)N2[C@H]1c1ccc(O)cc1 -0.384
CC(C)OC(=O)CC(=O)CC(O)c1ccc([N+](=O)[O-])cc1 (centres undefined) 0.66
CCCNC(=O)[C@@]1(C)c2ccccc2C(=O)N(Cc2ccccc2)[C@H]1c1ccc(CO)cc1 -0.0486
COC(=O)[C@@]1(Cc2ccc(OC)cc2)[C@H]2c3cc(C(=O)N4CCCC4)n(Cc4cc(C)n(C)n4)c3C[C@H]2CN1C(=O)c1ccccc1 -0.134
C=CCC(OC(C)=O)[C@@H]1[C@@H](N(Cc2ccc(-c3cccc(C(F)(F)F)c3)o2)C(=O)c2ccc(C)cc2)c2cc(OCCCO)ccc2N1C(=O)Cc1ccc(OC)cc1 (some centres undefined) 0.641
CC(=O)n1cc(C(O)C2C=CC3C(=O)N(c4ccccc4)C(=O)C3N2Nc2ccc(C(C)C)cc2)c2ccccc21 (centres undefined) -2.92
C=CCC(OC(C)=O)[C@@H]1[C@@H](N(Cc2ccc(-c3ccccc3)cc2)C(=O)c2ccc(C)cc2)c2cc(OCCCO)ccc2N1C(=O)Cc1ccc2ccccc2c1 (some centres undefined) 0.934
